Screening results deposited in PubChem by National Center for Advancing Translational Sciences (NCATS).
Vaccinia Venus = qHTS for Stage-Specific Inhibitors of Vaccinia Orthopoxvirus: Venus Reporter Primary qHTS. Vaccinia virus Venus reporter expression, fluorescence. Potency, µM (top dose mostly 36.5 µM), for inactives: at the top dose activity change, negative = inhibition, actives largely listed as inhibitors. actives 0.46% (n = 330,000). AID 720580, 2013; calls by dose curve; tested in A549 cells; note: potency is the fitted concentration of half-maximal effect; nearly all actives have a fitted effect of over 30% in size
FBPA Giardia inh = qHTS Assay for Inhibitors of Fructose-1,6-bisphosphate Aldolase from Giardia Lamblia; A8B2U2; purified Giardia FBPA; Potency, µM (series often up to 59.6 µM), inactives show top-dose activity, negative = inhibition, usual class: inhibitors; actives 0.71% (n = 290,000); AID 2451, 2010; note: potency is the fitted concentration of half-maximal effect; nearly all actives have a fitted effect of over 55% in size
Target sequence (A8B2U2 whole entry, looked up): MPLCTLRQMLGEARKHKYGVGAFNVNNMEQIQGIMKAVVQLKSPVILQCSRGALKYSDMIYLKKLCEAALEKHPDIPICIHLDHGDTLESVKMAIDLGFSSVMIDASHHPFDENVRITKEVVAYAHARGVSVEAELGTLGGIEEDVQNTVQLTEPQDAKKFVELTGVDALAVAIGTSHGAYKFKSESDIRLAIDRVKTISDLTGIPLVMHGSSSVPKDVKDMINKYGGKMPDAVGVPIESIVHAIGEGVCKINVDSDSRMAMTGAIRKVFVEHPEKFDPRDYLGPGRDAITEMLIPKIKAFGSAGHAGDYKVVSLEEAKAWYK
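40 nM FBPA preincubated 10 min at RT with compound (up to 57.5 uM final), then substrate plus GAPDH/TPI/NAD/arsenate coupling and diaphorase/resazurin added. Fluorescence read after 20 min at RT, 525/598 nm.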
Vaccinia mCherry = qHTS for Stage-Specific Inhibitors of Vaccinia Orthopoxvirus: mCherry Reporter Primary qHTS; Vaccinia virus mCherry reporter infection, fluorescence; Potency, µM (titrated, usually from 36.5 µM), without a hit: at the top dose activity change, negative = inhibition, most hits filed as inhibitors; actives 0.63% (n = 310,000); AID 720579, 2013; calls by dose curve; tested in A549 cells; note: potency is the fitted concentration of half-maximal effect; nearly all actives have a fitted effect of over 35% in size
HCMV inh = qHTS Assay for inhibitors of the human cytomegalovirus (HCMV); actives 4.5% (n = 410,000); activity change, negative = inhibition, % at 57.5 µM; HFF cells, HCMV-luciferase reporter, 72 h; stronger effect = lower value; in the data active = activity change below about -60%; inconclusive = no clear call, values can overlap the other calls; inactive = above about -39%
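Two-dose cell screen: HFF monolayers treated with compounds and infected with luciferase-expressing HCMV at 1 PFU/cell, 72 h at 37C, then lysed for luciferase measurement.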
FMDV inh = High Throughput Screening for Foot and Mouth Disease Virus Antivirals; actives 1.2% (n = 410,000); Potency, µM (top dose mostly 57.9 µM), for the others: at the highest dose activity change, negative = inhibition, hits mostly inhibitors; FMDV antiviral cell-based qHTS; calls by dose curve; tested in HEK293T cells; note: read-out not given here; potency is the fitted concentration of half-maximal effect; nearly all actives have a fitted effect of over 45% in size
HCV inhibitor = qHTS Assay for Inhibitors of Hepatitis C Virus (HCV); Potency, µM (doses to about 41.8 µM), for inactives: top-dose activity change, negative = inhibition, most hits filed as inhibitors; AID 651820, 2012; Huh7.5.1 HCVcc-Cre infection, luciferase reporter, 44 h; actives 3.4% (n = 340,000); note: potency is the fitted concentration of half-maximal effect
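Seed cells (1,000/well) for 4 h; treat with compound and infect with HCVcc-Cre, moi about 0.5. Incubate 44 h, then detect luciferase activity.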
Active calls of the source: *; i = inactive; ? = inconclusive; . = no result given. Most compounds without a hit are left out; they make up all but 7.5% or so of the library. Unless noted, calls come from the whole dose curve; as a rule, active = well fitted curve in the direction sought with a large enough effect; inconclusive = small, poorly fitted or top-dose-only effect, or another doubt; inactive = no such curve, though single readings can be large; an effect the other way counts as inactive or inconclusive. % is set by controls: 0 for no effect and ±100 for the full control effect.

SMILES | Vaccinia Venus | FBPA Giardia inh | Vaccinia mCherry | HCMV inh | FMDV inh | HCV inhibitor
COCCN=C1N[C@@H](c2ccccc2)C(C(=O)OC)=C(C)N1Cc1ccccc1 | -8% | 6% | -26% | 13 | -16% | 12%
COc1ccc(Br)cc1/C=N/Nc1ccccn1 | . | 1% | . | 60 | -12% | 11µM*
Cc1cc(C)c(NC(=S)NC(=O)c2ccc(-c3ccccc3)cc2)c(C)c1 | -4% | -1% | -14% | -84* | ? | 3%
CC1(C)Oc2ccc3ccc(=O)oc3c2/C(=C/NNC(N)=O)C1=O | . | 9% | . | -95* | -14% | -14%
CC(=O)N[C@H]1[C@H]([C@H](O)[C@H](O)CO)O[C@](O)(C(=O)O)C[C@@H]1O | -8% | . | -18% | 21 | -14% | ?
OC(c1ccc(-c2ccccc2)cc1)c1ncc(-c2ccccc2F)[nH]1 (stereo not given) | 0% | . | i | 2 | 22% | .
Cc1ccc(-c2n[nH]c3c2C(c2cccs2)N(c2ccc(Cl)cc2)C3=O)cc1 (stereo not given) | -23% | . | ? | -105* | ? | .
Cc1noc(C)c1NC(=O)N(C)C[C@@H]1Oc2c(NC(=O)c3ccncc3)cccc2C(=O)N([C@H](C)CO)C[C@@H]1C | -1% | . | i | -28 | 0% | 2%
CCCCCc1cc(=O)oc2c(C(CCN3CCCC3)c3ccc(N(C)C)cc3)c(OC)cc(OC)c12 (stereo not given) | ? | 0% | ? | 4 | -8% | -16%
Cc1ccc(OCCn2cc(C(=S)N3CCCC3)c3ccccc32)cc1C | -25% | 3% | 4µM* | -98* | -18% | ?
Cc1[nH]c2ccc(F)cc2c1CCNC(=O)c1cc2cc(Cl)ccc2oc1=O | -4% | . | -12% | -7 | ? | .
Cc1c(C(=O)NCc2ccc3c(c2)OCCO3)sc(=O)n1Cc1ccc(S(=O)(=O)N(C)C)cc1 | -11% | . | i | -37 | 14µM* | .
O=S(=O)(c1ccc2c(c1)OCCO2)N1CCC(c2nc3ccc(Cl)cc3[nH]2)CC1 | ? | -3% | ? | -96* | 14µM* | ?
CCCCCCCCC1OC1CCCCCCCC(=O)O (stereo not given) | . | 6% | . | . | . | .
O=C(O)C1CCCN(S(=O)(=O)c2ccc(-c3ccc(=O)[nH]n3)s2)C1 (stereo not given) | -2% | . | -14% | -15 | -5% | 21%
Cn1nnc(NC(=S)NC(=O)c2ccc3ccccc3c2)n1 | -13% | . | -3% | -67* | 49% | .
Cc1nc2sc(C)c(C)n2c(=O)c1S(=O)(=O)N1CCN(c2ccccc2F)CC1 | -7% | . | -6% | -8 | -1% | .
COCCCNC(=O)CSC1=Nc2ccccc2C2=NC(c3ccccc3)C(=O)N12 (stereo not given) | . | 13% | . | -64* | 19% | 16%
O=C(COC(=O)c1cccc(S(=O)(=O)N2CCc3ccccc32)c1)NCc1ccco1 | -17% | -9% | -20% | -96* | 2% | 15%
CCC(Sc1nc(C)cc(C)n1)C(=O)NC1=NN=C(c2ccc(C)cc2)CS1 (stereo not given) | ? | -3% | ? | -106* | -14% | ?
CCOC(=O)c1ccc(N2C(=O)c3n[nH]c(-c4ccco4)c3C2c2cccc(O)c2)cc1 (stereo not given) | -13% | . | -25% | 14 | 25µM* | .
Cc1[nH]n(-c2ccc([N+](=O)[O-])cc2)c(=O)c1C=NCCc1c(C)[nH]c2ccccc12 | ? | 0% | ? | -10 | 25µM* | -3%
O=[N+]([O-])c1c(Nc2ccccc2O)ccc2nonc12 | -2% | ? | -20% | -29 | -30% | 3%
Cc1ccc(-n2c(C)c3c(C)nnc(C)c3c2C)cc1N | 3% | ? | i | -17 | -17% | ?
CC(C)CN(C(=O)COC(=O)c1ccc(Br)cc1)c1c(N)n(Cc2ccccc2)c(=O)[nH]c1=O | 13µM* | . | ? | -10 | ? | ?
